Inconclusive results are not listed. Calls of active or inactive are those of the source. Unless noted, the call rests on the fitted dose curve.
Key:
[1] = Nuclear factor erythroid 2-related factor 2/antioxidant responsive element (Nrf2/ARE) small molecule agonists: qHTS cell viability counter screen in human keratinocytes (AID 1919968; active means well fitted curve in the direction sought with a large enough effect in the repeat runs; an effect the other way counts as inactive or inconclusive; further: nearly all actives have a fitted effect of over 55% in size)
Procedure, shortened: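 Stably transfected HaCaT (KeratinoSens), 1,500/well. Test agents in DMSO were applied for 23 h, 37 C/5% CO2. CellTiter-Fluor was incubated 1 h before the fluorescence read.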

[2] = Nuclear factor erythroid 2-related factor 2/antioxidant responsive element (Nrf2/ARE) small molecule agonists: luciferase reporter gene qHTS assay in human keratinocytes (AID 1919969); further: nearly all actives have a fitted effect of over 35% in size
[3] = target: Gonadotropin-releasing hormone receptor (Homo sapiens) (UniProt P30968); experiment: Human gonadotropin-releasing hormone receptor (GnRHR) small molecule agonists, calcium flux assay in GnRHR-HEK293 cells (AID 1920063); further: nearly all actives have a fitted effect of over 35% in size
Procedure, shortened: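 Stable human GnRHR HEK293 line. 18 h plating, then calcium dye for 1 h at 37 C. Agonist-mode compound addition from DMSO stocks; fluorescence monitored 3 min.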

[4] = target: KiSS-1 receptor (Homo sapiens) (UniProt Q969F8); experiment: Human kisspeptin (KISS1R) small molecule agonists, calcium flux assay in KISS1R-HEK293 cells (AID 1920064; active means well fitted curve in the direction sought with a large enough effect in the repeat runs; an effect the other way counts as inactive or inconclusive)
Procedure, shortened: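 After overnight (18 h) culture at 37 C/5% CO2, human KISS1R-HEK293 cells received calcium dye for 1 h, then test compound; emission at 540 nm (excitation 480 nm) was tracked for 3 min.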

[5] = G protein-coupled receptor (GPCR) small molecule agonists, calcium flux assay: HEK293 wild type cell line counter screen (AID 1920065)
Procedure, shortened: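 Following 18 h incubation at 37 C/5% CO2, plates got calcium dye for 1 h; compounds, ATP or DMSO were then pinned in and fluorescence followed kinetically (480/540 nm).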

[6] = p53 small molecule agonists, cell-based qHTS assay with human liver microsomes (AID 1963577)
Procedure, shortened: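 p53RE-bla cells, 4,000/well, compound added after 5 h, with human liver microsomes 0.5 mg/mL and NADPH 0.5 mg/mL final; 16 h at 37 C, then LiveBLAzer 2 h RT, fluorescence.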

[7] = p53 small molecule agonists, cell-based qHTS assay with rat liver microsomes (AID 1963578)
Procedure, shortened: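 p53RE-bla cells, 4,000/well, pre-incubated 5 h, then given compounds plus rat liver microsomes (0.5 mg/mL final) and NADPH (0.5 mg/mL final). Incubation 16 h at 37 C; beta-lactamase reporter read by LiveBLAzer fluorescence after 2 h at room temperature.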

[8] = p53 small molecule agonists, cell-based qHTS assay with human liver microsomes: qHTS cell viability counter screen (AID 1963579); further: nearly all actives have a fitted effect of over 45% in size
Procedure, shortened: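 p53RE-bla cells, 4,000/well, dosed 5 hours after plating, with human liver microsomes (0.5 mg/mL final) plus NADPH (0.5 mg/mL final), 16 hours at 37 C. Viability read as CellTiter-Glo luminescence after 30 min at room temperature.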

[9] = p53 small molecule agonists, cell-based qHTS assay with rat liver microsomes: qHTS cell viability counter screen (AID 1963580); further: nearly all actives have a fitted effect of over 45% in size
Procedure, shortened: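 Cytotoxicity counter screen: intracellular ATP measured by CellTiter-Glo luminescence in the same wells as the beta-lactamase reporter read, on HCT-116 p53RE-bla cells exposed 16 h at 37 C to compounds with rat liver microsomes and NADPH, each 0.5 mg/mL final.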

[10] = p53 small molecule agonists, cell-based qHTS assay: qHTS cell viability counter screen (AID 1963581); further: nearly all actives have a fitted effect of over 45% in size
Procedure, shortened: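 qHTS counter screen: 16 h compound exposure at 37 C of p53RE-bla HCT-116 cells (4,000 per well, seeded 5 h prior), cell viability by ATP luminescence.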

[11] = p53 small molecule agonists, cell-based qHTS assay (AID 1963582; active means well fitted activation curve with a large enough effect in the signal ratio in the repeat runs, not every such curve was filed as active; the % refers to the signal ratio)
Procedure, shortened: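 Measured: fluorescence from cleaved LiveBLAzer substrate. System: p53RE-bla cells, 16 h compound treatment at 37 C, 2 h substrate step at room temperature.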

[12] = target: 5-hydroxytryptamine receptor 2A (Homo sapiens) (UniProt P28223); experiment: 5-hydroxytryptamine receptor 2A (HTR2A) small molecule antagonists, cell-based qHTS assay (AID 1963586); further: nearly all actives have a fitted effect of over 45% in size
Procedure, shortened: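 CHO cells stably expressing human HTR2A were plated for 18 h at 37 C, then loaded with calcium dye for 1 h. Compounds were preincubated 5 min at room temperature before DOI (4 nM solution) was added. Kinetic fluorescence was read for 3 min.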

[13] = target: 5-hydroxytryptamine receptor 2A (Homo sapiens) (UniProt P28223); experiment: 5-hydroxytryptamine receptor 2A (HTR2A) small molecule agonists, cell-based qHTS assay (AID 1963587); further: nearly all actives have a fitted effect of over 30% in size
Procedure, shortened: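 CHO cells stably expressing human HTR2A, plated 18 h, loaded with calcium dye 1 h at 37 C. Agonist mode: compounds added and intracellular calcium fluorescence recorded kinetically for 2 min at 1 sec intervals.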

[14] = target: Muscarinic acetylcholine receptor M1 (Homo sapiens) (UniProt P11229); experiment: Cholinergic receptor muscarinic 1 (CHRM1) small molecule antagonists, cell-based qHTS assay (AID 1963588); further: nearly all actives have a fitted effect of over 40% in size
Procedure, shortened: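 Compounds were tested at 15 concentrations in three independent runs. Dye-loaded CHRM1-CHO cells were exposed 5 min at room temperature before stimulation by acetylcholine added at 50nM. Intracellular calcium was read kinetically on FDSS for 3 min.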

[15] = target: Muscarinic acetylcholine receptor M1 (Homo sapiens) (UniProt P11229); experiment: Cholinergic receptor muscarinic 1 (CHRM1) small molecule agonists, cell-based qHTS assay (AID 1963589); further: nearly all actives have a fitted effect of over 35% in size
Procedure, shortened: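 Kinetic fluorescence (1 s intervals) of calcium-sensitive dye in human M1 CHO cells after compound addition; cells pre-incubated 18 h at 37 C/5% CO2 and dye-loaded 1 h.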

[16] = cAMP Responsive Elements (CRE) small molecule agonists, cell-based qHTS assay (AID 1963590)
Procedure, shortened: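 Test agents in DMSO were incubated 3 h at 37 C/5% CO2 with CRE-bla HEK 293T cells seeded 18 h earlier; LiveBLAzer B/G FRET substrate was added and read after 2 h at room temperature.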

[17] = cAMP Responsive Elements (CRE) small molecule antagonists, cell-based qHTS assay (AID 1963591; active means well fitted inhibition curve with a large enough effect in the signal ratio in the repeat runs, not every such curve was filed as active; the % refers to the signal ratio)
Procedure, shortened: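 Reporter line CRE-bla HEK 293T in dialyzed-FBS DMEM; cells preincubated 18 h, treated 3 h with compound plus NKH477 (0.25 uM final); LiveBLAzer FRET, 2 h RT.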

[18] = target: Beta-2 adrenergic receptor (Homo sapiens) (UniProt P07550); experiment: Adrenergic beta2 receptor (ADRB2) small molecule antagonists, cell-based qHTS assay (AID 1963592); further: series mostly up to about 92 µM; nearly all actives have a fitted effect of over 50% in size
Procedure, shortened: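 Assay format: CHO-ADRB2 cells, 18-20hr seeding at 37C/5% CO2, then compound plus 1nM isoproterenol agonist mix for 0.5hr RT. Homogeneous time-resolved fluorescence cAMP detection after 1hr, expressed as 665/615 nm ratio.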

[19] = target: D(2) dopamine receptor (Homo sapiens) (UniProt P14416); experiment: Dopamine D2 receptor (DRD2) small molecule agonists, cell-based qHTS assay (AID 1963594); further: nearly all actives have a fitted effect of over 35% in size
Procedure, shortened: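 HEK293 cells stably expressing human DRD2, pre-treated with PDE inhibitor Ro20-1724 (0.1 mM final) and compound 10 min at room temperature, then stimulated with NKH477 (200nM […]) for 30 min. cAMP read by HTRF (665/620 nm).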

[20] = target: D(2) dopamine receptor (Homo sapiens) (UniProt P14416); experiment: Dopamine D2 receptor (DRD2) small molecule antagonists, cell-based qHTS assay (AID 1963595; active means well fitted inhibition curve with a large enough effect in the signal ratio in the repeat runs, with a control signal flat; the % refers to the signal ratio)
Procedure, shortened: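 Antagonism was scored as restored cAMP in HEK293-DRD2 cells. These cells were stimulated with 200 nM NKH477 and 12 nM quinpirole for 30 min at room temperature, in the presence of 0.1 mM Ro20-1724.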

Measured: Potency

Chain of Beta-2 adrenergic receptor (Homo sapiens) (P07550 whole entry, looked up): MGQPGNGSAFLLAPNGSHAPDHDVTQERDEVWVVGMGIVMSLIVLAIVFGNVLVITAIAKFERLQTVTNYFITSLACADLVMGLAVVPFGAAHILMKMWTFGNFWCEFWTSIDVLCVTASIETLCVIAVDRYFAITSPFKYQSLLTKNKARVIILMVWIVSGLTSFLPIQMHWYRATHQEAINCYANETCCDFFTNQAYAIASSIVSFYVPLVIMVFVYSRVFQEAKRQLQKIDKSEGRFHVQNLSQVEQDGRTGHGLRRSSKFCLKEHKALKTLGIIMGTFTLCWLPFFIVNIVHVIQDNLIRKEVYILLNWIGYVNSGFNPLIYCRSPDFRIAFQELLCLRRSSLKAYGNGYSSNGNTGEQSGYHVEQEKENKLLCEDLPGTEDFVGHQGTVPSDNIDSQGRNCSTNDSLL
Chain of KiSS-1 receptor (Homo sapiens) (Q969F8 whole entry, looked up): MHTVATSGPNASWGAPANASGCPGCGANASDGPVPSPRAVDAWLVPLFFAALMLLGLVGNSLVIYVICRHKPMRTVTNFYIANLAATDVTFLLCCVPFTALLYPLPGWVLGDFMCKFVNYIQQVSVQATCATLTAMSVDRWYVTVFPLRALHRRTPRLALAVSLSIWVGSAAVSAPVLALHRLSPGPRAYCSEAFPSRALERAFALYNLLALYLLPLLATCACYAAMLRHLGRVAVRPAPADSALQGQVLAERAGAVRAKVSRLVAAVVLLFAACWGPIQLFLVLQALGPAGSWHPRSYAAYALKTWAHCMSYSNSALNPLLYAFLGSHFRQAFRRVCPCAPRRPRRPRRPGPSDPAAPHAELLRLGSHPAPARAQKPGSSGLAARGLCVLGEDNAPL
Chain of D(2) dopamine receptor (Homo sapiens) (P14416 whole entry, looked up): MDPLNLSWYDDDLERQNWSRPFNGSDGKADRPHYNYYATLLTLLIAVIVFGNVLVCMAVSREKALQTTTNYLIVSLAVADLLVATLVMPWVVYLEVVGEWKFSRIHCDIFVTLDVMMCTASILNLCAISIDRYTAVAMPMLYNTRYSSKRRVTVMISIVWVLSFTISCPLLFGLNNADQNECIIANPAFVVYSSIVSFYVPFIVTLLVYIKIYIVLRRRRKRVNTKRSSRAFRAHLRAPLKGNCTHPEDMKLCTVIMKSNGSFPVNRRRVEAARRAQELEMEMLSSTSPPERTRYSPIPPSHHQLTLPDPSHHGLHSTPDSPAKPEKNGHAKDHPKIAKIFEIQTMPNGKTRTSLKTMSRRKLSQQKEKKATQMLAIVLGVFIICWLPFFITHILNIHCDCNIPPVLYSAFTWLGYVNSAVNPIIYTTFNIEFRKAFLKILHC
Chain of Muscarinic acetylcholine receptor M1 (Homo sapiens) (P11229 whole entry, looked up): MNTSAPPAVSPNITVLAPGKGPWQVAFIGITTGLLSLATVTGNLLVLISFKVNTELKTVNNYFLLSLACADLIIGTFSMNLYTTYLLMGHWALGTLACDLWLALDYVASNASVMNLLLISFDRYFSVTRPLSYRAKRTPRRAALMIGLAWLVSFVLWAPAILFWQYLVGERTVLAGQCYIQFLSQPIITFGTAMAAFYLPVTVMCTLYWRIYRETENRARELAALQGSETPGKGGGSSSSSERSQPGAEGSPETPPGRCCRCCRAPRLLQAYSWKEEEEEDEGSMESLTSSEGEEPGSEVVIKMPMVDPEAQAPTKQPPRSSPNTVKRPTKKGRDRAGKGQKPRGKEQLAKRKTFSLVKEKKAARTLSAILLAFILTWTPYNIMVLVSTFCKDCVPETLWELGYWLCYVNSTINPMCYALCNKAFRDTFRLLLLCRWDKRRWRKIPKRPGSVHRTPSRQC
Chain of 5-hydroxytryptamine receptor 2A (Homo sapiens) (P28223 whole entry, looked up): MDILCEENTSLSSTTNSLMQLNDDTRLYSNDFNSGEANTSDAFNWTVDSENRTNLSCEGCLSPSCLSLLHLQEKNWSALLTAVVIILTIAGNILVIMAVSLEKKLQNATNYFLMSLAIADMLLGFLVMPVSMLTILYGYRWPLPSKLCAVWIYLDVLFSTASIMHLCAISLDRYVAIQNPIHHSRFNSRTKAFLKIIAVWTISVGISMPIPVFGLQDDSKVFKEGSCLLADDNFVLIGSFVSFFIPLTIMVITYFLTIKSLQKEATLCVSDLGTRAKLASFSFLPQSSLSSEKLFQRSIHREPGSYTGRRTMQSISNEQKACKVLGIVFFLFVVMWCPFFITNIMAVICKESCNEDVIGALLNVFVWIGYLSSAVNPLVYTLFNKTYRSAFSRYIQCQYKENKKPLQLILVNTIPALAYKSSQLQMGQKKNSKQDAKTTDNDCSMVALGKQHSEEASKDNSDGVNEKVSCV
Chain of Gonadotropin-releasing hormone receptor (Homo sapiens) (P30968 whole entry, looked up): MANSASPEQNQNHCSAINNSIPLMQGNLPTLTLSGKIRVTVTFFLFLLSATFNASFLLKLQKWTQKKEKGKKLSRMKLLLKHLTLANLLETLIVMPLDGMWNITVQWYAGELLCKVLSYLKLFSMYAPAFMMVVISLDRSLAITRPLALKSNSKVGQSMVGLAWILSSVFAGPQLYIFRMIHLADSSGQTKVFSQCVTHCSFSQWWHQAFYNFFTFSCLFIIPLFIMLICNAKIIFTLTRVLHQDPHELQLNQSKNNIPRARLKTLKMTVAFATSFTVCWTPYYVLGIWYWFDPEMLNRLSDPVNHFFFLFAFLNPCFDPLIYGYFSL

COc1ccc(CCC(C)=O)cc1
not listed: [20]
inactive: all other assays above

CCCCOCCOCCO
inactive: all assays above

CCCCCC(=O)O
not listed: [20]
inactive: all other assays above

CCC(=O)O
inactive: all assays above

C1COCCN1
inactive: all assays above

Cc1ccc(Cl)cc1
not listed: [20]
inactive: all other assays above

C[Si](O[Si](C)(C)C)O[Si](C)(C)C
inactive: all assays above
